Results with a measured potency or affinity are listed apart. Activity calls are given as the source filed them.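 How the source made its calls: active means cell toxicity seen as a signal drop, with half-maximal potency at most twice the top valid dose; inconclusive means flat curve with a partial drop, or a poor fit; inactive means the rest, including rises in signal.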

This assay in a line: ATP-based viability loss in HEK293T cells – cell-based, CellTiter-Glo luminescence, cherry-picked samples, set 4, cytotoxicity control, dose response (AID 743441). Particulars: 72 h; series mostly up to 26 µM; activity change, negative = cytotoxicity: at the top concentration. A general note: Cellular ATP, detected with luciferase, serves as a proxy for viable cell number.
In the case of `COc1ccc(NC(=O)c2ccc(-c3ccc([N+](=O)[O-])cc3)o2)cc1`, the “activity change, negative = cytotoxicity” value is 8.52 unspecified (inactive).

With `C[C@@H]1CCCCO[C@H](CN(C)C(=O)CCCN(C)C)[C@H](C)CN([C@@H](C)CO)C(=O)c2cc(NC(=O)Nc3cccc4ccccc34)ccc2O1`, the “activity change, negative = cytotoxicity” value is 23.1 unspecified (inactive).

On to `COc1ccc(Nc2oc(-c3ccco3)nc2S(=O)(=O)c2ccc(F)cc2)cc1`, for which the “activity change, negative = cytotoxicity” value is -2.57 unspecified (inactive).

Consider `C[C@@H]1CCCCO[C@H](CN(C)CC2CC2)[C@H](C)CN([C@@H](C)CO)C(=O)c2cc(NC(=O)Nc3cccc4ccccc34)ccc2O1`, for which the “activity change, negative = cytotoxicity” value is 12.6 unspecified (inactive).

(Values after PubChem BioAssay AID743441 (Broad Institute, 2014).)
